Reference: PubChem BioAssay
Values without a mark were called inactive. How the calls were made is not given here.

Biological target: Pantothenate synthetase (Mycobacterium tuberculosis (strain ATCC 25618 / H37Rv)) (UniProt P9WIL5)
Test: Coupled enzyme confirmation of inhibitors against recombinant Mtb PanC (AID 375);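 further: 0% = full reaction with vehicle and 100% = no enzyme background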
Details: coupled enzyme assay; at 10 µM, active compounds read high

Sequence of Pantothenate synthetase (Mycobacterium tuberculosis (strain ATCC 25618 / H37Rv)) (P9WIL5 whole entry, looked up): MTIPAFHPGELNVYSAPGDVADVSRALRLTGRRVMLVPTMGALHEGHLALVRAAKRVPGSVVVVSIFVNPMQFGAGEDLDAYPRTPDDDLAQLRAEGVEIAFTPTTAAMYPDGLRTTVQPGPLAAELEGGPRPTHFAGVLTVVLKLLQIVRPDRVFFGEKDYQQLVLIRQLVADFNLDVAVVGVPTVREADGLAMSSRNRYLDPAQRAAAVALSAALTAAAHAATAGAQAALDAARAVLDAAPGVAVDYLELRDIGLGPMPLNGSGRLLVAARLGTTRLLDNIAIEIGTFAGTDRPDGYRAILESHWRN

Structure (SMILES) | inhibition [%]
CCCCN1CN(S(=O)(=O)c2cccs2)c2nc3ccccc3nc21 | 0
Cc1cc(Cl)ccc1OCCCC(=O)N1CCOCC1 | 0
O=C(c1ccc(Cl)s1)N1CCN(c2nc3ccccc3s2)CC1 | 6
COc1cccc2cc(C(=O)N3CCN(C45CC6CC(CC(C6)C4)C5)CC3)c(=O)oc12 | 1
CCOC(=O)c1cccc(NC2c3ccccc3C(=O)N2Cc2ccco2)c1 (centres undefined) | 7
CN(C)S(=O)(=O)c1ccc2c(c1)c(=O)c(C(=O)NCCCN1CCCCCC1)cn2C | 0
O=c1cc(CSc2ccccn2)c2ccccc2[nH]1 | 3
CCc1nc(C)c(-c2ccccc2)c(=O)[nH]1 | 6
CCCCOc1ccccc1C1C(C(N)=O)=C(C)Nc2nnnn21 (centres undefined) | 0
COCCCNC(=O)c1ccccc1NS(=O)(=O)c1ccc(C)cc1 | 1
c1ccc(-c2cc3c(nn2)CCc2nonc2-3)cc1 | 0
CC(=O)OCC1OC(c2ccccc2)C(OC(C)=O)C(OC(C)=O)C1OC(C)=O (centres undefined) | 0
O=C1c2ccccc2C(Nc2ccc(F)c(Cl)c2)N1Cc1ccco1 (centres undefined) | 3
CCOc1ccccc1NC(=O)CCN1CCN(S(=O)(=O)c2ccc(Br)cc2)CC1 | 0
COc1cc(NC(=O)CN(c2cc(C)cc(C)c2)S(=O)(=O)c2c(C)noc2C)cc(OC)c1 | 0
FC(F)Oc1ccc(-c2csc(Cc3nnc4n3CCCCC4)n2)cc1 | 0
Cc1nc2ccccn2c1C(=O)NCCCN1CCOCC1 | 10
COc1ccc(CCNC(=O)CSc2nnc(CNc3ccc(Cl)cc3)o2)cc1OC | 0
O=C(Nc1ccc2c(c1)OCCO2)C1CCN(C(=O)c2ccc(F)cc2)CC1 | 0
Cc1cc(NC(=O)CCC(=O)N(c2cccnc2)C(C(=O)NC2CCCC2)c2ccccc2F)no1 (centres undefined) | 0

Structure (SMILES) | inhibition [%]
CCN(CC)C(=O)Cn1ncc2c1-c1ccccc1OC2 | 0
CCOc1cc(NC(=O)c2ccco2)c(OCC)cc1NC(=O)Cc1cccc(OC)c1 | 8
CCOC(=O)c1[nH]c2ccc(F)cc2c1NC(=O)C(C)N1CCc2cc(OC)c(OC)cc2C1 (centres undefined) | 3
COc1ccccc1NC(=O)N(Cc1ccccc1)c1ccccn1 | 6
CCCCCn1c(CN2CCN(c3cccc(Cl)c3)CC2)nc2c1c(=O)n(C)c(=O)n2C | 0
COc1cccc(C2=NOC(C(=O)N3CCN(c4ccccc4)CC3)C2)c1OC (centres undefined) | 1
CCCCOc1ccc(C2C3CN(C(=O)OCC)CC=C3C(C#N)=C(N)C2(C#N)C#N)cc1OC (centres undefined) | 0
Cc1ccc(OCc2nnc(SCC(=O)Nc3ccc4c(c3)OCO4)n2C)cc1 | 0
O=c1c2cc(Cl)ccc2[nH]c(=S)n1Cc1ccco1 | 8
NS(=O)(=O)c1ccc(NCc2c(F)cccc2Cl)cc1 | 2
O=C(Nc1cccc(F)c1)c1ccc2c(c1)OCO2 | 2
CCc1ccc(NS(=O)(=O)c2ccc3[nH]cc(C(=O)N4CCCCC4)c(=O)c3c2)cc1 | 0
CCOc1ccc(C2CC(c3cccc(C)c3)n3ncnc3N2)cc1 (centres undefined) | 0
CCOC(=O)C1/C(=N\O)CC(C)(O)C(C(=O)OCC)C1c1ccc(N(C)C)cc1 (centres undefined) | 0
COc1cc(OC)cc(-c2nc3nc(C)c(CCC(=O)O)c(C)n3n2)c1 | 0
COc1ccc(C(=O)Nc2ccccc2C(=O)NCCN2CCOCC2)cc1 | 0
CCCCn1nnnc1SCC(=O)Nc1cccc(C)n1 | 1
CCCOc1nc(N)c(C#N)c(-c2ccccc2F)c1C#N | 4
Cc1nc(SCCC(=O)O)c2ccccc2n1 | 6
